# Compounds with a hit are over-represented: about 3% of the library has one in this group of screens.
# Ub-GFP proteasome: proteasome inhibitors stabilizing ubiquitin-GFP reporter. Potency, µM (titrated, usually from 45.9 µM), inactives show at the top dose activation (GFP accumulation), hits mostly activators. AID 526. 67,000 tested, under 10 active. Ubiquitin-GFP reporter cells, proteasome inhibition, GFP fluorescence; response scale: untreated = 0%, 10 µM MG-132 = 100%; active = well fitted activation curve with a large enough effect, not every such curve was filed as active; inconclusive = small, poorly fitted or top-dose-only effect, or another doubt; inactive = no such curve, though single readings can be large or run the other way; also: potency is read from the fitted curve at half-maximal effect
#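 Proteasome block read as GFP accumulation: ubiquitin(G76V)-GFP U2OS cells exposed to compound (2.9 nM–46 uM) for 4 hr at 37 C. Normalization used untreated cells as 0% and 10 uM MG-132 as 100%; concentration-response curves fitted.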
# TSHR agonist: activates the human thyroid stimulating hormone receptor | Potency, µM (series often up to 57.1 µM), for the others: at the top dose activation, hits mostly activators | AID 926 | P16473 | hit rate 0.48% among 73,000 | HEK293-CNG-TSHR cells (CNG channel as cAMP sensor), membrane potential dye, cAMP; active = well fitted activation curve with a large enough effect in the main read-out, with a control signal flat, not every such curve was filed as active; inconclusive = small, poorly fitted or top-dose-only effect, or a change in a side signal; inactive = no such curve, though single readings can be large or run the other way; % of control where 0% means no effect;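 also: the control signal comes from parental cells without the receptor; potency is read from the fitted curve at half-maximal effect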
#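 HEK 293 cells stably expressing TSHR and a modified CNG channel, with CNG-only parental cells as counterscreen, were preloaded 60 min at room temperature with membrane potential dye containing 100 uM RO 20-1724. Compound exposure was 30 min, and depolarization was read as fluorescence at 590 nm.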
# HBB splicing: hemoglobin beta splicing modulation; HBB splicing reporter cell assay, activation; EGFP reporter with mutant IVS2-654 intron; response scale: normalised to 500 nM splice-correcting PNA; Potency, µM (titrated, usually from 46.1 µM), inactives show at the highest dose activation, most hits filed as activators; hit rate 0.06% among 65,000; also: potency is read from the fitted curve at half-maximal effect; 0% is about no effect
#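 HeLa cells stably expressing EGFP interrupted by mutant beta-globin intron 2 (IVS2-654), 500/well in 2% FCS. Treated with compound for 2 days at 37C. Splicing correction scored as total well GFP intensity (488 nm excitation, 500-520 nm emission); 500 nM antisense PNA served as control.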
# GFP derepression: epigenetic GFP locus derepression in mouse cells; mouse C127i GFP locus derepression, cytometry, 30 h; Potency, µM (highest dose often 46.1 µM), without a hit: top-dose GFP derepression (activation); hit rate 0.09% among 68,000; AID 597; also: % of control where 0% means no effect
#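 Derepression screen: silenced CMV-GFP reporter in murine C127i cells, 30 h compound incubation at 37 C, washed cells imaged by laser-scanning cytometer to enumerate GFP-expressing objects of 20 to 120 um.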
# HEK293 cAMP cs: counter-screen for TSHR agonists: cAMP increase in parental HEK293 | parental HEK293 CNG cAMP sensor, membrane potential fluorescence | Potency, µM (highest dose often 57.1 µM), inactives show top-dose activation, hits mostly activators | hit rate 2.5% among 73,000; also: potency is read from the fitted curve at half-maximal effect; % of control where 0% means no effect; nearly all actives have a fitted effect of over 55% in size
#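 Counterscreen for endogenous-receptor signalling: CNG-channel HEK 293 cells report cAMP rise by membrane depolarization. After 60 min dye equilibration with 100 uM RO 20-1724, compounds incubated 30 min before bottom-read fluorescence at 590 nm.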
# * hit, by the source's call; ? = inconclusive; / = no result given; [ ] = remark or other dose. Unless noted, calls follow the shape of the dose curve; as a rule, active = well fitted curve in the direction sought with a large enough effect; inconclusive = small, poorly fitted or top-dose-only effect, or another doubt; inactive = no such curve, though single readings can be large; an effect the other way counts as inactive or inconclusive.
SMILES,Ub-GFP proteasome,TSHR agonist,HBB splicing,GFP derepression,HEK293 cAMP cs
O=C(Nc1cccc2cccnc12)c1ccc(Br)o1,3.3%,?,-1.0%,0.0%,?
CCOC(=O)c1cnc(-n2nc(C)cc2C)nc1Nc1cccc(C(=O)O)c1,8.7%,25.1µM*,-0.7%,5.7%,13.1%
Cc1cc(=O)[nH]c(SCC(=O)c2ccc(C)c(C)c2)n1,/,/,/,/,8.7%
O=C(c1ccccc1CCc1ccccc1)N1CCN(c2ccccn2)CC1,-2.9%,?,-2.2%,3.3%,15.8µM*
OC[C@@H]1O[C@@H](n2cnc3c(NC4CCCC4)ncnc32)[C@@H](O)[C@H]1O,-4.6%,?,1.3%,-0.1%,?
Cc1nn(Cc2ccccc2)c2sc(C(=O)N3CCN(Cc4ccc5c(c4)OCO5)CC3)cc12,-4.3%,17.0%,0.0%[57.5 µM],1.0%,-4.5%
Cc1ccc2c(c1)N(CC(=O)N(Cc1ccc3c(c1)OCO3)CC1CCCO1)C(=O)C(C)O2 (stereo not given),3.1%,?,/,3.7%,20µM*
COc1ccc(C(c2nnnn2Cc2ccc(F)cc2)N2CCN(c3ccccc3)CC2)cc1 (stereo not given),5.1%,/,-1.3%,1.4%,28.7%
OC[C@@H]1O[C@H](O)[C@@H](Cl)[C@H](O)[C@@H]1O,4.9%,-5.6%,-0.2%,4.0%,-2.3%
O=C(O)c1cnn2c(C(F)(F)F)cc(-c3ccco3)nc12,/,/,/,2.6%[20.6 µM],/
C=Cc1ccc(C=C)cc1,/,4.1%,1.4%,/,0.2%
O=c1ccc2cc3ccoc3cc2o1,1.6%,-0.7%,/,-0.2%[9.22 µM],2.4%
O=C(c1cccs1)N(CC1CCCO1)c1nc(-c2ccccc2)cs1 (stereo not given),1.1%,?,0.9%[57.5 µM],7.5%,15.8µM*
Cc1ccc(S(=O)(=O)N2Cc3ccccc3CC2C(=O)Nc2cc(C)on2)cc1 (stereo not given),-2.6%,25.1µM*,0.0%[57.5 µM],3.3%,22.4%
O=C1CCc2cc(OCCCCc3nnnn3C3CCCCC3)ccc2N1,2.6%,25.1µM*,-1.8%,0.0%[20.6 µM],?
N#Cc1cc2cc3c(cc2nc1SCC(=O)OC1CCCCC1)OCO3,2.7%,?,0.0%[57.5 µM],-2.9%,15.8µM*
FC(F)(F)c1ccccc1-c1nccc(-n2ccnc2)n1,8.1%,11.7%,-1.7%,-2.9%[9.22 µM],27.0%
CC(=O)[C@@]1(O)Cc2c(O)c3c(c(O)c2[C@H](O[C@H]2C[C@H](N)[C@H](O)[C@H](C)O2)C1)C(=O)c1ccccc1C3=O,-11.3%,?,12.6µM*,12.6µM*,?
CCCn1c(-c2ccc(F)cc2)nc2c(N3CCC(N(C)C)C3)nc(C)nc21 (stereo not given),-3.8%,?,-0.2%,/,?
O=C(CSc1nnc(COc2ccccc2)n1Cc1ccco1)c1ccc(F)cc1,6.7%,?,2.1%,0.0%,15.8µM*
COc1ccc(C2=CC(c3c(C)nn(-c4ccccc4)c3Cl)n3nnnc3N2)cc1OC (stereo not given),17.9%,?,-3.5%,-1.2%,18.1%
CNc1ncnc(Sc2nc(N)nc3nc[nH]c23)c1[N+](=O)[O-],-3.5%[9.17 µM],8.2%[11.4 µM],?,3.4%[9.22 µM],-2.1%[11.4 µM]
O=C(Oc1ccccc1)N1CCC2(CCCN(c3ncccn3)C2)CC1,-0.5%,?,0.9%,6.8%[9.22 µM],20µM*
c1ccc(-c2c3ccccc3nc3[nH]c4ccccc4c23)cc1,/,?,-0.2%,/,10µM*
COC(=O)c1ccccc1NC(=O)c1ccccc1OC,6.5%,?,/,1.0%,15.8µM*
Cc1ccc2c(c1)N(CC(=O)c1cccc(Cl)c1)C(=O)C(C)O2 (stereo not given),-3.4%,?,/,-1.9%,20µM*
Nc1ncnc2c1ncn2[C@@H]1CCCO1,-1.6%,-14.6%,1.0%,0.5%,11.9%
CCCn1c(-c2ccc(F)cc2)nc2c(NCCN(C)C)nc(C)nc21,-6.7%,?,-0.5%,/,?
